# Where a name gives a salt, the structure may show the parent alone.
# System: HCC1937
# Experiment: relative cell viability, compound alone, vs DMSO (fraction of DMSO control); higher = less growth inhibition
# Details: 72 h
# 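Note: viability read out with the CCK-8 kit in 96-well plates, screening a set of 303 compounds acting on lipid metabolism targets.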
row,SMILES,relative cell viability
1,CN(C)C(=N)NC(=N)N [Metformin hydrochloride],0.98
2,O=C(Nc1ccccc1)N1CCN(c2nc(-c3ccccc3)ns2)CC1,0.807
3,NC(CO)C(=O)O (racemic) [DL-Serine],0.683
4,O=C(c1ccc(-c2nc3ccc(F)cc3o2)cc1)N1CCN(C(=O)C2(O)CC2)CC1,0.831
5,CC1=C(C)C(=O)C(C(CCCCCC(=O)O)c2ccccc2)=C(C)C1=O (configuration not stated) [Seratrodast],1.37
6,CN(CCOc1ccc(CC2SC(=O)NC2=O)cc1)c1ccccn1 (configuration not stated) [Rosiglitazone maleate],0.841
7,CC1(N)CCN(c2cnc(-c3cccc(Cl)c3Cl)c(N)n2)CC1 [SHP099 hydrochloride],0.768
8,COc1ccc2c(=O)c(-c3ccccc3)coc2c1 [7-Methoxyisoflavone],0.594
9,COc1ccc2c(c1)CCC1C2CCC2(C)C(NCCCCCCN3C(=O)C=CC3=O)CCC12 (configuration not stated),0.699
10,CC1=C(/C=C/C(C)=C/C=C/C(C)=C/C=C/C=C(C)/C=C/C=C(C)/C=C/C2=C(C)C(=O)[C@@H](O)CC2(C)C)C(C)(C)C[C@H](O)C1=O [Astaxanthin],1.01
11,CNC(=O)c1cccc(NC(=O)N2CCC(Oc3ccccc3Cl)CC2)c1,0.991
12,CCN(CC)c1ccc(C=NNC(=O)c2ccncc2)c(O)c1,0.4
13,O=P(O)(O)OC(CO)CO [β-Glycerol phosphate disodium salt pentahydrate],0.636
14,"Cc1cc(=O)oc2c(O)c(O)ccc12 [7,8-Dihydroxy-4-methylcoumarin]",0.911
15,CC(C)CCC[C@@H](C)[C@H]1CC[C@H]2[C@@H]3CCC4=CC(=NO)CC[C@]4(C)[C@H]3CC[C@]12C [Olesoxime],0.978
16,Cc1c(C(=O)NN2CCOCC2)nn(-c2ccc(Cl)cc2Cl)c1-c1ccc(I)cc1,0.645

row,SMILES,relative cell viability
1,N[C@@H](Cc1c[nH]cn1)C(=O)O [histidine],1.05
2,O=C(NN1CCCCC1)c1nn(-c2ccc(Cl)cc2Cl)c(-c2ccc(C#Cc3ccc(C(F)(F)F)cc3)s2)c1CNS(=O)(=O)N1CCCC1,1.01
3,CC1(C)CC[C@]2(C(=O)O[C@@H]3O[C@H](CO)[C@@H](O)[C@H](O)[C@H]3O)CC[C@]3(C)C(=CC[C@@H]4[C@@]5(C)CC[C@H](O[C@@H]6O[C@H](C(=O)O)[C@@H](O)[C@H](O)[C@H]6O)C(C)(C)[C@@H]5CC[C@]43C)[C@@H]2C1 [Chikusetsusaponin IVa],1.02
4,CCCCCCCCCc1ccc(B(O)O)cc1 [4-Nonylphenylboronic acid],1.01
5,O=C(OC(C(F)(F)F)C(F)(F)F)N1CCN(Cc2ccc(C(F)(F)F)cc2N2CCCC2)CC1,0.999
6,CCOP(=O)(OCC)C(=Cc1cc(C(C)(C)C)c(O)c(C(C)(C)C)c1)P(=O)(OCC)OCC,0.631
7,CC1(C)CC[C@]2(C(=O)O[C@@H]3O[C@H](CO)[C@@H](O)[C@H](O)[C@H]3O)CC[C@]3(C)C(=CC[C@@H]4[C@@]5(C)CC[C@H](O[C@@H]6O[C@H](C(=O)O)[C@@H](O)[C@H](O)[C@H]6O[C@@H]6O[C@H](CO)[C@@H](O)[C@H](O)[C@H]6O)C(C)(C)[C@@H]5CC[C@]43C)[C@@H]2C1 [Ginsenoside Ro],1.02
8,CCc1c(-c2ccccc2)c(-c2ccccc2)nn1-c1ccccc1-c1cccc(OCC(=O)O)c1,1.18
9,CCCCC[C@H](O)CC(=O)CCc1ccc(O)c(OC)c1 [6-Gingerol],0.646
10,C/C=C(\CC[C@@H](C)[C@H]1CC[C@H]2[C@@H]3CC=C4C[C@@H](O)CC[C@]4(C)[C@H]3CC[C@]12C)C(C)C [Fucosterol],1
11,O=C(O)CN(CC(=O)O)c1ccccc1OCCOc1ccccc1N(CC(=O)O)CC(=O)O,0.633
12,COc1cc(O)c2c(c1)O[C@H](c1ccc(O)cc1)CC2=O [Sakuranetin],0.627
13,CC(C)(O)c1ccccc1CC[C@@H](SCC1(CC(=O)O)CC1)c1cccc(/C=C/c2ccc3ccc(Cl)cc3n2)c1 [Montelukast],0.789
14,CC(C)c1nc(N(C)S(C)(=O)=O)nc(-c2ccc(F)cc2)c1/C=C/[C@@H](O)C[C@@H](O)CC(=O)O [Rosuvastatin],0.633
15,Cc1cc(N2C[C@@H](C)N[C@@H](C)C2)ncc1-c1ccc(-c2nc3c(ccn3C)c(=O)[nH]2)cc1,0.855
16,COc1ccc(-c2coc3cc(O)cc(O)c3c2=O)cc1 [Biochanin A],0.813

# Source: the supplement of paper PMC9492666
